PI5P4Ka inh: qHTS for Inhibitors of phosphatidylinositol 5-phosphate 4-kinase (PI5P4K) | PI5P4Kalpha enzyme, ADP-Glo luminescence, 60 min; active compounds read low | max response, % | 330,000 tested, 1.2% active | AID 652105, 2013; active means max response of -50% or lower; inconclusive means between -30% and -50%; inactive means -30% or higher; further: value at the top dose of about 77 µM
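Compounds were pin-transferred onto PI5P4Kalpha and substrate in HEPES pH 7.4 buffer with EGTA, CHAPS and 5% DMSO. ATP (5 microM final) started the reaction, which ran 60 minutes at room temperature before ADP-Glo detection.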
WRN helicase inh: qHTS for Inhibitors of WRN Helicase; WRN helicase unwinding, fluorescent forked duplex, kinetic; 360,000 tested, 0.46% active; Potency, µM (doses to about 114 µM), for inactives: at the highest dose activity change, negative = inhibition, most hits filed as inhibitors; further: potency means the concentration at half of the fitted maximal effect; nearly all actives have a fitted effect of over 55% in size
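WRN at 20 nM final preincubated with compound 15 min at room temperature; reaction started with 100 nM fluorophore/quencher forked duplex oligonucleotide and 2 mM ATP final. Unwinding followed kinetically by red fluorescence (ex 525, em 598 nm).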
USP2a inh: qHTS Assay for Inhibitors of Ubiquitin-specific Protease USP2a Using CHOP2 as the Reporter; Ubiquitin carboxyl-terminal hydrolase 2 (Homo sapiens), O75604; USP2 core, Ub-CHOP2 coupled fluorogenic reporter, 485/531; Potency, µM (highest dose often 38.3 µM), inactives show at the highest dose activity change, negative = inhibition, actives largely listed as inhibitors; 330,000 tested, 0.01% active; AID 463254, 2010;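 further: potency means the concentration at half of the fitted maximal effect; plate controls were DMSO wells for no effect and full inhibition by NEM control for full effect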
Target sequence (O75604 whole entry, looked up): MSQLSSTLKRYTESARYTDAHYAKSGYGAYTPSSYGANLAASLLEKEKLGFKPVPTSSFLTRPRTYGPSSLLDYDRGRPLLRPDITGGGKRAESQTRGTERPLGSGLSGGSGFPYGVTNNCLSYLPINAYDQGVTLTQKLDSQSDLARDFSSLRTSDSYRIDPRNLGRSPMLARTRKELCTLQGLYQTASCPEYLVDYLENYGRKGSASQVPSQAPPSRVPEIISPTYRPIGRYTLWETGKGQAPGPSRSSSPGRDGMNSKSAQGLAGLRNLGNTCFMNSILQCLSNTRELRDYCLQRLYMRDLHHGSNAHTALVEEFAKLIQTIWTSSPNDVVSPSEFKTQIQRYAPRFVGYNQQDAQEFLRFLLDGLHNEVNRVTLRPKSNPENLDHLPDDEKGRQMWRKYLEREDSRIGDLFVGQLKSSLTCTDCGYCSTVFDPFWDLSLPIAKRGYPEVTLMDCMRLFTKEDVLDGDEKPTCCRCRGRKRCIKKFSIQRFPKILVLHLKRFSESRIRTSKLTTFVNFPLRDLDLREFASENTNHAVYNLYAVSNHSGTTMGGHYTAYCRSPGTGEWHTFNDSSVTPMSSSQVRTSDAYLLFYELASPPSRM
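Deubiquitinase activity read as fluorescence (485/531 nm) after Ub-CHOP2 cleavage activates the enterokinase reporter on its substrate; USP2 core 10nM, Ub-CHOP2 and substrate 25nM each, 30min compound preincubation then 60min RT; data normalized to NEM, curves fitted.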
USP1 inh: Inhibitors of USP1/UAF1: Primary Screen; recombinant USP1/UAF1, Ub-Rhodamine cleavage fluorescence; Potency, µM (series often up to 57.1 µM), inactives show at the highest dose activity change, negative = inhibition, most hits filed as inhibitors; 390,000 tested, 0.23% active; AID 743255, 2014; further: potency means the concentration at half of the fitted maximal effect; nearly all actives have a fitted effect of over 60% in size
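Step one: compound is pinned into 1nM USP1/UAF1 in HEPES pH 7.8 buffer with TCEP. Step two: 15 min room-temperature incubation. Step three: Ub-Rho (150nM final) starts cleavage, tracked by fluorescence over six one-minute reads.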
PLK1 PBD block: qHTS for Inhibitors of PLK1-PDB (polo-like kinase 1 - polo-box domain): Primary Screen | Serine/threonine-protein kinase PLK1 (Homo sapiens), P53350 | Plk1 PBD binding of FITC phosphopeptide, fluorescence polarization | Potency, µM, for the others: max response, negative = inhibition, hits mostly inhibitors | 360,000 tested, 2.8% active; further: potency means the concentration at half of the fitted maximal effect; series mostly up to about 57 µM; nearly all actives have a fitted effect of over 65% in size
An asterisk follows results filed as active; ? = inconclusive; . = not tested or not shown; [ ] = dose if it differs, or a comment. Compounds with a hit are over-represented: about 3.3% of the library has one in this group of screens. Unless noted, the call rests on the fitted dose curve; in most records, active means well fitted curve in the direction sought with a large enough effect; inconclusive means small, poorly fitted or top-dose-only effect, or another doubt; inactive means no such curve, though single readings can be large; an effect the other way counts as inactive or inconclusive. Unless noted, on the % scale 0 is the no-effect control and ±100 the full control effect.

SMILES | PI5P4Ka inh | WRN helicase inh | USP2a inh | USP1 inh | PLK1 PBD block
CCn1c(C(=O)NCc2ccc(C)cc2)cc2sc(Cl)cc21 | . | . | . | -6.2% | .
CCOC(=O)c1c(NC(C)=O)c2c3c(sc2n1Cc1ccc(Cl)cc1)CCCC3 | . | . | . | 2.4% | .
O=C(O)c1ccccc1NS(=O)(=O)c1cccc(N=Nc2c(O)[nH]c(=S)[nH]c2=O)c1 | -73.8* | -32.0% | -0.5% | -17.7% | -13.8%
CCOc1ccccc1NC(=O)c1cc2cc(C)ccc2n1C | . | . | . | -13.6% | .
C=CCn1c(CSCc2ccc(Cl)cc2Cl)nnc1SCC(=O)Nc1ccc(C(=O)O)cc1 | -73.9* | 3.7% | -1.1% | -7.3% | -19.9%
Oc1ccc(CNc2cccc(F)c2F)c2cccnc12 | . | . | 1.3% | . | .
C#CCOCCOCCOCCNc1nc(N2CCN(C(=O)CCCCCCCCCCNC(=O)[C@@H]([C@H](C)O)n3cc(C)nn3)CC2)nc(N2CCN(C(=O)CCCCCCCCCCNC(=O)[C@@H]([C@H](C)O)n3cc(C)nn3)CC2)n1 | 6.1 | 2.0% | -8.5% | -26.0% | -7.2%
Cc1cccnc1Nc1nc(-c2ccc(O)cc2O)cs1 | 0.4 | -11.5% | 3.6% | -11.5% | 18.9µM*
CCC1Sc2ccc(S(=O)(=O)CCC(=O)Nc3ccc(C(=O)OC)cc3)cc2NC1=O (centres undefined) | -10.1 | -6.4% | 0.3% | -8.4% | 15µM*
CCOC(=O)Cc1[nH]nc2c1C(C1C=CCCC1)C(C#N)=C(N)O2 (centres undefined) | -51.3* | -18.2% | 2.2% | -11.3% | -9.1%
O=[N+]([O-])c1ccc(-c2c[nH]c(=S)[nH]2)cc1 | -77.5* | -9.3%[11.6 µM] | 2.5% | -11.9% | 7.52µM*
CC(C)Oc1ccc(C(=O)Nc2ccccc2N2CCCC2)cc1 | -4.4 | 7.8% | 2.5% | -9.1% | 26.7µM*
COCCCNC1=C(Cl)C(=O)c2ccccc2C1=O | -21.9 | -12.3% | 3.3% | ? | -16.2%
c1ccc(-c2csc3nnc(SCc4ccc5c(c4)OCO5)n23)cc1 | -27.8 | 0.0% | 2.1% | -5.2% | 21.2µM*
COc1cc(C(=O)NCC(c2ccc(N(C)C)cc2)N2CCc3ccccc32)cc(OC)c1OC (centres undefined) | . | . | . | -18.9% | .
CCOC(=O)c1c(C)[nH]c(C)c1S(=O)(=O)N1CCCC(C(=O)Nc2cccc(CC)c2)C1 (centres undefined) | . | . | . | -31.0% | .
COc1ccc(N2C(=O)[C@H]3[C@@H](C2=O)C2c4ccccc4C=NN2[C@H]3C(=O)C(C)(C)C)cc1 (some centres undefined) | -2.6 | -2.5% | 2.0% | -2.2% | -8.0%
O=C(COC(=O)c1c2c(nc3ccccc13)/C(=C/c1ccco1)CC2)NC1CCCC1 | -71.1* | 31.6µM* | ? | -6.4% | ?
CCCCC1=CC2=CC(=O)C(C)(OC(=O)CC)C(=O)C2=CN1c1ccccc1 (centres undefined) | -3.3 | -6.5% | 4.2% | ? | -28.1%
CCc1ccc(NC(=O)Cn2ncc3c4ccccc4n(C)c3c2=O)cc1 | -6.9 | 6.0% | 3.6% | -19.4% | 23.8µM*
COc1ccc(CCNCc2c(C(=O)O)c(C)n(Cc3c(F)cccc3Cl)c2C)cc1OC | . | . | . | 3.8% | .
Cc1cc(C)c(/C=C/c2onc(C)c2S(=O)(=O)N2CCC(C(=O)N(C)Cc3ccccc3)CC2)c(C)c1 | . | . | . | -16.1% | .
CN(C)/C=N/c1nc2nccc(-c3cccc(Cl)c3)n2n1 | 6.4 | -3.1% | 0.6% | -14.3% | 26.7µM*
O=c1c(O[C@@H]2O[C@H](CO)[C@H](O)[C@H](O)[C@H]2O)c(-c2ccc(O)c(O)c2)oc2cc(O)cc(O)c12 | . | . | 12.5% | . | .
O=C(CSc1nncc2ccccc12)Nc1cccc(C(=O)O)c1 | -28.6 | -3.1% | -0.3% | -20.6% | 18.9µM*
SMILES | PI5P4Ka inh | WRN helicase inh | USP2a inh | USP1 inh | PLK1 PBD block
Cn1c(N)c(C(=O)NCc2ccccc2)sc1=S | -13.3 | -5.6% | 0.9% | -13.1% | 18.9µM*
COc1cc(-c2noc(-c3ccc(NCc4ccco4)c([N+](=O)[O-])c3)n2)cc(OC)c1OC | . | . | . | -15.5% | .
Cc1ccc(C(=O)/C=C/C(=O)c2ccc(C)cc2)cc1 | -52.7* | -33.7% | 1.6% | -12.7% | 1.68µM*
Cc1ccc(-n2nc(C(=O)NC(C)C)c(=O)n(C)c2=O)cc1 | . | . | . | -16.5% | .
CCc1ccccc1NC(=O)CN(c1cccc(OC)c1)S(C)(=O)=O | -1.2 | -4.0% | 0.4% | -16.8% | 29.9µM*
CN(Cc1ccccc1)C(=S)Nc1cccnc1 | 5.9 | 4.8% | -0.9% | -20.5% | 21.2µM*
CC(C)C(c1nnnn1C(C)(C)C)N1CCN(c2cccc(Cl)c2)CC1 (centres undefined) | -26.8 | -2.5% | -0.9% | -12.0% | 2.99µM*
Cc1ccc(OCCn2cc(/C=N/NC(=O)c3ccncc3)c3ccccc32)cc1 | 0.5 | -27.5% | -1.5% | -26.9% | 15µM*
Oc1ccc(Br)cc1C=Nc1ccc(Cl)cc1 | -12.8 | -5.8% | 1.0% | ? | 21.2µM*
S=c1[nH]nc(-c2ccco2)n1/N=C/c1cccc(Cl)c1 | -2.0 | -33.2% | 4.6% | -0.4% | ?
COC(=O)Cc1ccc2sc(-c3ccccc3)nc2c1 | -8.5 | -25.0% | -8.3% | -10.4% | -0.7%
O=C(CCS(=O)(=O)c1ccc2c(c1)NC(=O)CS2)NCCc1ccccc1 | -0.9 | -2.0% | 1.6% | -14.8% | -18.2%
CCn1cc(S(=O)(=O)c2ccc(OC)cc2)c(=O)c2cc(F)c(N3CCC(C)CC3)cc21 | . | . | . | 2.0% | .
COc1cccc(C(=O)NC(=S)Nc2ccc(Cl)cc2C(=O)O)c1 | -63.1* | 7.7% | 0.1% | -21.5% | ?
CCc1ccccc1NC(=O)Nc1cc(C(=O)NCc2cccc(F)c2)ccc1N1CCCC1 | . | . | . | -31.1% | .
Cc1ccc(C)c(CN2CCC(CNC(=O)C(CC(C)C)N3Cc4ccccc4C3=O)CC2)c1 (centres undefined) | . | . | . | -8.8% | .
COc1ccc(/C=N/n2cnc3c([nH]c4ccccc43)c2=O)cc1CO | ? | -2.2% | 0.1% | -26.5% | 10.6µM*
O=C(Nc1ccc2c(c1)nc1n2CCN(C2CCCCC2)C1)c1ccco1 | -9.8 | -6.0% | -2.8% | -21.6% | ?
COc1ccc(/C=N/NC(=O)CN(c2ccc(OC)cc2)S(=O)(=O)c2ccccc2)cc1 | -15.5 | -6.5% | -1.7% | -15.2% | 26.7µM*
O=C(O)c1cc(S(=O)(=O)Nc2ccccc2C(=O)O)ccc1O | -53.7* | -10.4% | 0.0% | -2.5% | ?
CCOC(=O)C(CC)Sc1nc2c(c(=O)[nH]c(=O)n2C)n1CCc1ccccc1 (centres undefined) | -5.8 | -4.3% | -7.5% | 5.0% | 23.8µM*
COc1ccc(/C=C/c2nnc(NC(=O)CSc3ccc(C)cc3)s2)cc1 | -10.7 | -4.6% | 7.2% | -6.4% | -5.3%

Screening results: PubChem BioAssay, National Center for Advancing Translational Sciences (NCATS)
